# Shown are actives, neighbours in structure and some others; about 10% of the full set was active somewhere.
# KB-V1 MDR tox: kills drug-selected multidrug resistant KB-V1 cells. KB-V1 MDR cells viability, CellTiter-Glo, 72 h. Potency, µM (doses to about 46.1 µM), hits mostly cytotoxic. actives 3.4% (n = 400,000). AID 1347076; further: nearly all actives have a fitted effect of over 60% in size
#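 Cells of the MDR subline KB-V1 are plated, dosed with compound at multiple concentrations, and incubated 72 h at 37 degrees C; CellTiter-Glo is then added and luminescence read after 10 min.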
# SW480 rereplic: induces DNA re-replication in SW480 colon adenocarcinoma cells; actives 1.8% (n = 340,000); SW480 DNA re-replication, Hoechst DNA content imaging, 48 h; AID 624297; Potency, µM (titrated, usually from 46.1 µM), hits mostly activators; further: nearly all actives have a fitted effect of over 55% in size
#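 DNA re-replication was detected as more nuclei of elevated Hoechst intensity after 48 hr exposure to compound (23 nL pinned per well of 250 cells).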
# MCF10A rereplic: induces DNA re-replication in MCF 10a normal breast cells. MCF 10A DNA re-replication, Hoechst nuclear intensity, 48 h. Potency, µM (titrated, usually from 46.1 µM), actives largely listed as activators. actives 2.9% (n = 350,000). AID 624296; further: nearly all actives have a fitted effect of over 50% in size
# KB-3-1 tox: KB-3-1 parental cell cytotoxicity. AID 1347075. actives 1.4% (n = 400,000). KB-3-1 viability, CellTiter-Glo ATP luminescence, 72 h. Potency, µM (series often up to 46.1 µM), usual class: cytotoxic; further: nearly all actives have a fitted effect of over 60% in size
#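 Screening of KB-3-1 cells (DMEM, 10% FBS, phenol-red free) ran from lowest to highest compound concentration; after 72 h at 37 °C viability was read luminescently and curves fitted.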
# RORgamma inh: blocks mouse ROR gamma transcriptional activity. Potency, µM (doses to about 53.6 µM), usual class: inhibitors. Drosophila S2 Gal4-RORgamma UAS-luciferase reporter, 20 h. P51450. actives 5.4% (n = 310,000); further: nearly all actives have a fitted effect of over 60% in size
# Target sequence (P51450 whole entry, looked up, the tested form may be a part): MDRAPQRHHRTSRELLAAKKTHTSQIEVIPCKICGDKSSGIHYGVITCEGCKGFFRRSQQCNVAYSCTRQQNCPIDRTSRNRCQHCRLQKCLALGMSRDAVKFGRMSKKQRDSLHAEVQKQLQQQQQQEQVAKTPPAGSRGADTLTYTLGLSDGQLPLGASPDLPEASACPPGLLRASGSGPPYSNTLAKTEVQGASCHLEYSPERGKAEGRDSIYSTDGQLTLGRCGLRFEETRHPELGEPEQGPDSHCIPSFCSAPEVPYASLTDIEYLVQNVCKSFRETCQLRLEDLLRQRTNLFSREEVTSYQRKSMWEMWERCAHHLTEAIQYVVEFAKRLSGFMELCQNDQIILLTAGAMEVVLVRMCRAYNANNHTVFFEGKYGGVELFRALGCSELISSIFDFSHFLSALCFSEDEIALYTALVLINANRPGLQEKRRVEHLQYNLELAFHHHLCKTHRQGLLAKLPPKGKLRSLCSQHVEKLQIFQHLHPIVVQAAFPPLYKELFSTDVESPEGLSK
#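 ROR gamma transcriptional activity was tracked as Gal4-UAS luciferase output in stably transfected Drosophila Schneider cells, with compound added 1 hr before 700 uM copper sulfate induction and a 20 hr ambient-temperature incubation.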
# VP16 counter: inhibits Gal4-VP16 luciferase reporter, ROR gamma counter-screen. AID 2546. actives 3.5% (n = 310,000). Drosophila S2 Gal4-VP16 UAS-luciferase, luminescence, 20 h. Potency, µM (doses to about 53.6 µM), actives largely listed as inhibitors;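 further: Gal4-VP16 expression switched on by copper sulfate through the metallothionein promoter; nearly all actives have a fitted effect of over 50% in size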
# Numbers stand for hits; . = inactive; ? = inconclusive; / = no result shown; [ ] = dose if it differs, or a comment. The call rests on the fitted dose curve; in most records, active means well fitted curve in the direction sought with a large enough effect; inconclusive means small, poorly fitted or top-dose-only effect, or another doubt; inactive means no such curve, though single readings can be large; an effect the other way counts as inactive or inconclusive.
SMILES,KB-V1 MDR tox,SW480 rereplic,MCF10A rereplic,KB-3-1 tox,RORgamma inh,VP16 counter
Cc1ccc(S(=O)(=O)N2CCOCC2)cc1C(=O)OCC(=O)N1CCCCC1,18.4µM,.,.,.,/,/
CC(C)c1ccccc1NC(=O)Nc1nnc([C@H]2C[C@H](O)[C@@H](CO)O2)s1,.,/,/,0.0012µM,/,/
CCOC(=O)c1c(CN2CCCCC2)oc2ccc(O)cc12,.,.,.,.,.,.
Cn1c2c(c(=O)n(C)c1=O)C(C(F)(F)F)(C(F)(F)F)N=C(CCC1CCCCC1)N2,?,.,?,23µM,?,?
O=C(c1cc2ccccc2oc1=O)N(Cc1ccco1)Cc1cccs1,5.2µM,.,?,.,.,.
CN(C(=O)c1cccc(NC(=O)Cc2ccc(NC(=O)C3CCCN(S(=O)(=O)c4cccc([N+](=O)[O-])c4)C3)cc2)c1)C1CCCCC1 (centres undefined),.,.,.,.,/,/
C/C(CCC(=O)OC[C@@H]1O[C@H](C#Cc2ccccc2)C=C[C@@H]1Oc1ccc(C)cc1)=N/OC[C@@H](C)[C@H](OCc1ccccc1)C(C)C,/,/,/,/,.[10 µM],.[10 µM]
CCOC(=O)N1CCN(c2cc3nccnc3cc2F)CC1,21µM,.,.,.,.,.
COC(=O)c1ccc(NC(=O)c2cc(-c3ccncc3)nc3ccccc23)cc1,.,.,.,23.1µM,/,/
CCCCn1c(N)c(C(=S)NC(=O)CC(C)C)c(=O)n(C)c1=O,?,.,?,.,1.12µM,1.12µM
CS(=O)(=O)N1CCC2(CC1)CN(Cc1nccs1)C2,/,/,/,/,.,.
CCN(CC)c1ccc(S(=O)(=O)N2CCCCC2)cc1NC(=O)CSCc1c(C)noc1C,.,.,.,23µM,/,/
Cc1ccc(C#N)cc1,/,/,/,/,.,.
Cn1c(=O)c2c(nc(NCCO)n2CCc2ccccc2)n(C)c1=O,.,.,.,20.6µM,.,?
O=C(CSc1nc2ccccc2c2nc(-c3ccccc3)nn12)Nc1ccc(F)cc1,.,/,/,.,/,/
COc1ccc(COc2cc(-c3cccc(OC)c3)nc3ccc(NC(=O)c4ccc(OC)cc4)cc23)cc1,.,4.11µM,2.31µM,4.11µM,?,.
COC(=O)C1=C[C@@H](C(=O)OC)C2C3=C(C(=O)[C@@]2(C)NC(=O)c2ccccc2)[C@H](C)[C@@H]2C(=O)NC(=O)[C@@H]2[C@@H]3C1 (some centres undefined),/,/,/,/,.,.
COc1ccc(NC(=O)c2ccccc2C)c(OC)c1,?,.,.,.,.,.
CS(=O)(=O)N1CCN(c2ccccc2NC(=S)NC(=O)c2cccs2)CC1,?,.,.,.,11µM,.
O=C(Nc1ccccc1)c1cc([N+](=O)[O-])ccc1Cl,.,.,.,.,.,.
CC1CCCCN1CCn1c(=S)[nH]c2ncccc2c1=O (centres undefined),.,.,.,.,.,.
CC(NC(=O)c1noc2c1CCCC2)c1ccccc1 (centres undefined),16µM,.,.,.,.,.
COC(=O)C[C@H]1CC[C@@H](NC(=O)Nc2c(C)noc2C)[C@@H](CO)O1,.,/,/,.,/,/
OC[C@@H]1CN(CCN2CCOCC2)C[C@H](n2cnc3c(Nc4ccccc4)ncnc32)O1,.,/,/,.,/,/
O=C(NC(=S)NCC1COc2ccccc2O1)c1ccccc1 (centres undefined),.,.,?,.,.,.
SMILES,KB-V1 MDR tox,SW480 rereplic,MCF10A rereplic,KB-3-1 tox,RORgamma inh,VP16 counter
Cc1c(NC(=O)c2ccc3c(c2)C(=O)N(CC2CCCO2)C3=O)cccc1C(=O)O (centres undefined),.,4.11µM,.,.,.,.
CC(C)C[C@H](NC(=O)c1nc[nH]c1C(=O)N[C@@H](CC(C)C)C(=O)OC(C)(C)C)C(=O)OC(C)(C)C,?,?,?,?,?,11µM
Cc1c(C(=O)NCc2ccccc2)sc2nc3n(c(=O)c12)CCC3,.,/,/,.,/,/
CCN(CCCN(C)C)c1ccc(/C=C/c2ccnc3ccccc23)cc1,?,/,/,.,/,/
CCOc1[nH]c(/N=C/c2ccc(OC)cc2)c(C#N)c1C#N,.,/,/,.,/,/
COc1ccc(-c2nn(C)c(=O)c3ccccc23)cc1NC(=O)Cn1nc(C)c2ccccc2c1=O,20.6µM,.,.,.,.,.
COc1ccc(NC(=O)C(CC(C)C)NS(=O)(=O)c2ccc3c(c2)oc(=O)n3C)cc1Cl (centres undefined),.,/,/,.,/,/
CCC(Sc1ccc2nnc(-c3ccc(F)cc3)n2n1)C(=O)OC (centres undefined),.,.,.,.,20µM,.
CC(C)CCC[C@@H](C)[C@@H]1CC[C@H]2C3=CC=C4CC(O)CC[C@]4(C)[C@H]3CC[C@@]21C (some centres undefined),/,/,/,/,.,?
Cn1ncc(N=Cc2c(O)ccc3ccccc23)c1C(=O)N1CCOCC1,.,.[9.22 µM],.,.,/,/
COCCNc1nc(CSc2ccccc2)nc2sc(C)c(C)c12,10µM,.,?,.,11µM,?
O=C(Nc1nc(=O)c2ccccc2s1)c1ccc(F)cc1,.,.,?,.,7.08µM,2.82µM
CCOc1cc(S(=O)(=O)NCc2ccc3c(c2)OCO3)c(C)cc1C,.,.,.,.,?,.
COc1cc(OC)c(/C=C/c2ccc3ccccc3[n+]2C)c(OC)c1,.,/,/,0.73µM,/,/
Cc1cc(/C([O-])=C(/C(=S)Nc2ccccc2)[n+]2ccccc2)c(C)n1-c1ccccc1,.,.,.,.,?,.
CC(=O)c1ccc(NC(=O)c2cnc(N3CCCC3)nc2C)cc1,.,/,/,.,/,/
Cn1c(O)c(C2=c3ccccc3=NC2=O)[nH]c1=S,.,.,.,.,?,.
COc1ccc(-c2cc(C(=O)Nc3nc4c(C)cccc4s3)c3ccccc3n2)cc1OC,.,.,?,.,.,.
Cc1ccc(/C=C2\CCCC3=C2NC(=S)NC3c2ccc(C)cc2)cc1 (centres undefined),16.4µM,.,.,?,.,.
Cc1nc(N2C(=O)c3oc4ccccc4c(=O)c3C2c2cccc(OCCC(C)C)c2)sc1C (centres undefined),.,/,/,.,/,/
CN(CC#CC1(O)c2ccccc2-c2ccccc21)Cc1ccccc1,8.2µM,.,.,.,.[10 µM],.
CCCCNC(=S)N(C)/N=C/c1ccc(F)cc1,.,/,.,.,11µM,?
CC(C)OC(=O)c1nnn(-c2nonc2N)c1CN1CCc2ccccc2C1,6.51µM,.,.,.,.,.
CS(=O)(=O)Nc1cccc(-c2nc(NCc3ccccc3)c3ccccc3n2)c1,/,/,/,/,.,.
